From the supplement of paper PMC11732987, “Enantioselective OTUD7B fragment discovery through chemoproteomics screening and high-throughput optimisation” (Communications Chemistry, 2025)

Legend:
Experiment in all cases: log2 ratio of Biotin-Ahx-Ub-VS probe labelling (fragment/DMSO); higher = less target engagement (more negative = stronger competition), active = hit call of the paper (q ≤ 0.05, log2 ratio ≤ -1)
Conditions in all cases: compound concentration: 200 uM; treatment time: 3 h
[1] = molecular target: T1, USP19 (UniProt O94966)
T1 sequence (whole entry): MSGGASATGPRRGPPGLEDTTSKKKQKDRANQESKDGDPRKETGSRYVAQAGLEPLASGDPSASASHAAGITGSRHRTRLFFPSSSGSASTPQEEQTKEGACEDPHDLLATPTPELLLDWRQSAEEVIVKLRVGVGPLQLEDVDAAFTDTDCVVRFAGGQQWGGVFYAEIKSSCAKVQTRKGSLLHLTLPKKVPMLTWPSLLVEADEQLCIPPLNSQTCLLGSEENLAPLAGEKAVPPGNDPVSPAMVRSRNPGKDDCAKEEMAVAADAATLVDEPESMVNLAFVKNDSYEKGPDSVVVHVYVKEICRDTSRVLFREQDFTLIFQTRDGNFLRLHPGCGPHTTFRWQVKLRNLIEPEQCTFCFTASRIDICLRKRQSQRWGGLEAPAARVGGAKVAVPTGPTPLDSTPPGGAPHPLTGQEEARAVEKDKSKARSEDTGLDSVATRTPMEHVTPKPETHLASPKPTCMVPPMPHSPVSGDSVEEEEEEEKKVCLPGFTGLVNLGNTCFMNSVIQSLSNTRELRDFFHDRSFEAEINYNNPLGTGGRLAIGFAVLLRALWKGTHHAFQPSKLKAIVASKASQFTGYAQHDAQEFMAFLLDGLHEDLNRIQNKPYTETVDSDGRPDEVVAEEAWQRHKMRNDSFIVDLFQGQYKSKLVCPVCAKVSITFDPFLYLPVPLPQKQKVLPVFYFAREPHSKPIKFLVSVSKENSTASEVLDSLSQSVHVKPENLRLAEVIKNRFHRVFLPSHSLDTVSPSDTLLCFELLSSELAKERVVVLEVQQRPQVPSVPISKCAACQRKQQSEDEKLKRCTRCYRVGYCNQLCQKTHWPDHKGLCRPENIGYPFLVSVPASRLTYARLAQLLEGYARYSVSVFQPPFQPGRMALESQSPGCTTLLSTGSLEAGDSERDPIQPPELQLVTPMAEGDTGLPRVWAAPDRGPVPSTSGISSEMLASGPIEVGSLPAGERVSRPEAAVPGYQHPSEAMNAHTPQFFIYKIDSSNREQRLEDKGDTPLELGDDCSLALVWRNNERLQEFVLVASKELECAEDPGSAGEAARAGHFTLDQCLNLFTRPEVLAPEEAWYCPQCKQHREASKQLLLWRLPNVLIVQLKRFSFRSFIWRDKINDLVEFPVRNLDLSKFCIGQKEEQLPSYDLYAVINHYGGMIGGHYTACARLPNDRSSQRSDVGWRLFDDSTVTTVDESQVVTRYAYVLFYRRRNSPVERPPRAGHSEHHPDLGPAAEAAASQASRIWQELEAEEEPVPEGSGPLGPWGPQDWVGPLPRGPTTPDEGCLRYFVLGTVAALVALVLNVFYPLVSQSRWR
Procedure, shortened: (§1)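 Labelled DUBs from HEK293T lysate were NeutrAvidin-enriched, digested with LysC and trypsin, and run by diaPASEF LC-MS/MS. Before that, each 495 µg sample in Tris/CHAPS/IGEPAL buffer with protease inhibitors was treated in triplicate with fragment at 200 µM or vehicle for 3 h, then with Biotin-Ahx-Ub-VS at 0.5 µM final for 1 h. Values are average log2 ratios of fragment over vehicle by unpaired t-test, based on global-median-normalised Spectronaut label-free quantities from proteins with ≥2 unique peptides.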

[2] = molecular target: USP24 (UniProt Q9UPU5)
Sequence of USP24 (Q9UPU5 whole entry): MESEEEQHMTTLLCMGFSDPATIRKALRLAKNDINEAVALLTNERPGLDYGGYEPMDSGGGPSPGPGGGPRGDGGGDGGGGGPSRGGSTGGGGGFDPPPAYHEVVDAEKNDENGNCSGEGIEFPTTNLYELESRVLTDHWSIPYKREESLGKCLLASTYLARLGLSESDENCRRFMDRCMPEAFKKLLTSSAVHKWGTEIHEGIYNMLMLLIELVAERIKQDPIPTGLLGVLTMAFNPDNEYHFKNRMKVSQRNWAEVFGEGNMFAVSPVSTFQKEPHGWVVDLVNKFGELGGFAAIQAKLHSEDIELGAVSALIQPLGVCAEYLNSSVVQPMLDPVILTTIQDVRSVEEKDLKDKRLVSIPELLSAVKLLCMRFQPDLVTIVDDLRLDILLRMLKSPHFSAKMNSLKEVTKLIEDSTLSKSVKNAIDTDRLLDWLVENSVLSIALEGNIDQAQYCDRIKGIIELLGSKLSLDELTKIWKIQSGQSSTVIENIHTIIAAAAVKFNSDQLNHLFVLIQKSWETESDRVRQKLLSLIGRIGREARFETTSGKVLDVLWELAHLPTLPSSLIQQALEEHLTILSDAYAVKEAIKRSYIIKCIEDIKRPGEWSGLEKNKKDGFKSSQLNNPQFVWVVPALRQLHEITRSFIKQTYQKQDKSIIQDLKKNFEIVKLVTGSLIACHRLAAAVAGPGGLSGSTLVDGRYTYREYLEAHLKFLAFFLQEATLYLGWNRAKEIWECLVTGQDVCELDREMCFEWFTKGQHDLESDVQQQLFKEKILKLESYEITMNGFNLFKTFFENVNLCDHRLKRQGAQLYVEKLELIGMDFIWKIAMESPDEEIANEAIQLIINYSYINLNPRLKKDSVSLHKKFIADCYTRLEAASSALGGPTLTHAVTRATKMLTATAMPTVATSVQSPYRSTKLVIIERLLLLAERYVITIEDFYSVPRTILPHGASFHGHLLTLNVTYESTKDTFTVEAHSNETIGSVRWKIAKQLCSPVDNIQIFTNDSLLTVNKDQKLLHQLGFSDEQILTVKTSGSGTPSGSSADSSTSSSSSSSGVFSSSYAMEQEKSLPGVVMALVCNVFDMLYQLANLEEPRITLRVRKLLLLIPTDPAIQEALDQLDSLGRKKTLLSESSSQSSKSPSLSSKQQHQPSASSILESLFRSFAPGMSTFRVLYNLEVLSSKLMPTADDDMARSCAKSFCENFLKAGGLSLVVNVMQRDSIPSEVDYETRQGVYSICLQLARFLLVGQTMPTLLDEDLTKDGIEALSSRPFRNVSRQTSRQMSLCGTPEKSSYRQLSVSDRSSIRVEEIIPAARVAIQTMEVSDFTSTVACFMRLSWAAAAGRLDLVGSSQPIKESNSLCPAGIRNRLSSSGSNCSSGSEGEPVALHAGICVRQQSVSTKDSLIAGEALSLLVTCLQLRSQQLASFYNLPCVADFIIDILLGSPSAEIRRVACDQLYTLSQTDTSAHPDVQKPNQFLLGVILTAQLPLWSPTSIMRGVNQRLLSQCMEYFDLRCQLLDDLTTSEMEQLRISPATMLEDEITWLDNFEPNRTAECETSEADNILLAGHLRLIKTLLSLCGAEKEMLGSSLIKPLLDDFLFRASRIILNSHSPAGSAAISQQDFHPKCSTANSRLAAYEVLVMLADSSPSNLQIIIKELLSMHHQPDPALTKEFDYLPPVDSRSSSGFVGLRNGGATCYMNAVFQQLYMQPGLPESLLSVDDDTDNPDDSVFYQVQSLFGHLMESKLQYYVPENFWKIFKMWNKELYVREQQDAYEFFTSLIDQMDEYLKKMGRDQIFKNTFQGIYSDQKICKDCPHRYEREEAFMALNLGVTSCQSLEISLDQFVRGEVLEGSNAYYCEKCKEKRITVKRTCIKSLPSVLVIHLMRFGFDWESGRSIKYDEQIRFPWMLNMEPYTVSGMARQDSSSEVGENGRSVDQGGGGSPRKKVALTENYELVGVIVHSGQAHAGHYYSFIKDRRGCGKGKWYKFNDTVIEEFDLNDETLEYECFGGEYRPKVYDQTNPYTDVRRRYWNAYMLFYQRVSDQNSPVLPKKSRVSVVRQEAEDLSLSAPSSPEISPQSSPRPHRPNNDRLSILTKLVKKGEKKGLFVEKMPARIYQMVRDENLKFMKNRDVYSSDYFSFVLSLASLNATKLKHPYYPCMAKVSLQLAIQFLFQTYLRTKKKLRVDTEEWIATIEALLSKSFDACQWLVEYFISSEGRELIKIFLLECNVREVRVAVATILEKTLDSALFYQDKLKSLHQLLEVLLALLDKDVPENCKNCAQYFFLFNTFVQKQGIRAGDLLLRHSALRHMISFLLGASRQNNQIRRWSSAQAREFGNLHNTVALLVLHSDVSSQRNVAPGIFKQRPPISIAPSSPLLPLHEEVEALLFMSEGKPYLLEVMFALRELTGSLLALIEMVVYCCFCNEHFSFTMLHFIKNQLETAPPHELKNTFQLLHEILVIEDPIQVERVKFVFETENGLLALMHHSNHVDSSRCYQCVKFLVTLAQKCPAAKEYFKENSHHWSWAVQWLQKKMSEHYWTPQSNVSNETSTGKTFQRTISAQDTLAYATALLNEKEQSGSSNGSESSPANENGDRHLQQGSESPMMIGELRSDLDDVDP
Procedure, shortened: as §1

[3] = molecular target: T2, USP25 (UniProt Q9UHP3)
T2 sequence (whole entry): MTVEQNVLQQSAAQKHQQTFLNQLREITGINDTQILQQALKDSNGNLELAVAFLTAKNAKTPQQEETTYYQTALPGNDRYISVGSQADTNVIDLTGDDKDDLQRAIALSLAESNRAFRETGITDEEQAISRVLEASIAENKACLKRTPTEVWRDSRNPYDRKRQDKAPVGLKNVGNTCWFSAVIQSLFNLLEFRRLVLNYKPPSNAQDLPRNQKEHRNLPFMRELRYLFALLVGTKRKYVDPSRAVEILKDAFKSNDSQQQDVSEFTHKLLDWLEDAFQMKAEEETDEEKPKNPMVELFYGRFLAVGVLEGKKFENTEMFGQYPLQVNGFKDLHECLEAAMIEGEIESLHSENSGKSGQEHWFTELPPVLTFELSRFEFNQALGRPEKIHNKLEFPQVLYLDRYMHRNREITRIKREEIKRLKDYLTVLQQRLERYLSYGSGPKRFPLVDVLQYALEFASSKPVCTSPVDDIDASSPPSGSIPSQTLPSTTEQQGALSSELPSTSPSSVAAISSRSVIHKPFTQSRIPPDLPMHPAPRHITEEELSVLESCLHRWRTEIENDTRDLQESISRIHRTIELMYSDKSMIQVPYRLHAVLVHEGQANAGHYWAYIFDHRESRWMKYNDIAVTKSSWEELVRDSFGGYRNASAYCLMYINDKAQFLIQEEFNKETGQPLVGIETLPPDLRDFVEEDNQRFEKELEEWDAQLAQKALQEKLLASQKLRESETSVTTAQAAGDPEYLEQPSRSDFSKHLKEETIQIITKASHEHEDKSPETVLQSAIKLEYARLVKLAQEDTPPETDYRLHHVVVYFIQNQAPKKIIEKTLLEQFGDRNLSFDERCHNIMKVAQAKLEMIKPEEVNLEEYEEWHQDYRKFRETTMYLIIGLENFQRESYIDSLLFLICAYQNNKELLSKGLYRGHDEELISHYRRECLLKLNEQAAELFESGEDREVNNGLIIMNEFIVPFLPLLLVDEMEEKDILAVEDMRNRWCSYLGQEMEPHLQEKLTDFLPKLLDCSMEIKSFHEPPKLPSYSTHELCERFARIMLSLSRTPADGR
Procedure, shortened: as §1

[4] = molecular target: T3, USP28 (UniProt Q96RU2)
T3 sequence (whole entry): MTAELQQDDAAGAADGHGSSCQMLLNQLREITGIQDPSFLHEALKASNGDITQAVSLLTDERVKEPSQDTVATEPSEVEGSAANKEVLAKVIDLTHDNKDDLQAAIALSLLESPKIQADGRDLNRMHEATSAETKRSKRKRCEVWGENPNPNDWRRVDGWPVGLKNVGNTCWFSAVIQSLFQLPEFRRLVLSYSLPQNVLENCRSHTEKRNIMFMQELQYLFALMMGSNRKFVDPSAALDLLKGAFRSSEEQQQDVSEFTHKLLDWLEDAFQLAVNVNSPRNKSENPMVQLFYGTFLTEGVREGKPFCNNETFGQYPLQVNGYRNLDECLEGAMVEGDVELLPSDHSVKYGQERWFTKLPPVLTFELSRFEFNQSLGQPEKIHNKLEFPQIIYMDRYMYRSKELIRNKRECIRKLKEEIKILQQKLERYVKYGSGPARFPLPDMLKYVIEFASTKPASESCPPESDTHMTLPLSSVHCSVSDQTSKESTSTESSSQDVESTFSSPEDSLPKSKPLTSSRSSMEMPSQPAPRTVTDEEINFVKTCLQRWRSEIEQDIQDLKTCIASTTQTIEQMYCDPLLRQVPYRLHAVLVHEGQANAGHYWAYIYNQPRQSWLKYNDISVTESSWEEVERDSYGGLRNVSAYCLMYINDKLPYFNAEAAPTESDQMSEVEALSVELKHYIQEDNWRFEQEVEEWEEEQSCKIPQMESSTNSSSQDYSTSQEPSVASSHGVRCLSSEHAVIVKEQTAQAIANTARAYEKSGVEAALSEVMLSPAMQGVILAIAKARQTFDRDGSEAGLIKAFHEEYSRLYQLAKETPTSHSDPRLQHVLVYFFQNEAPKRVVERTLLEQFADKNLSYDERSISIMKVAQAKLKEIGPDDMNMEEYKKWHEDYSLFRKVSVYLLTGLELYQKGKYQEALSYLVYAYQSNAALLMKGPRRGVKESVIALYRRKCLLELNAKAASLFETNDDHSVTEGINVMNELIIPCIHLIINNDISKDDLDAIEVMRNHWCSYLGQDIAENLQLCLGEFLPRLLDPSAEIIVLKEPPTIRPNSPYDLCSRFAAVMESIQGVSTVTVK
Procedure, shortened: as §1

Measured: log2 ratio of Biotin-Ahx-Ub-VS probe labelling

Cc1ccc2nnc(CNC(=O)CCl)n2c1
inactive: [1] -0.0329 | [2] 0.0887 | [3] 0.182 | [4] -0.241
